14 compounds from PubChem BioAssay can be followed below.

The nature of experiment [1]: inhibitors of TNFa-induced NFkB p65 translocation, primary screen, imaging, HUVEC, MLSMR starter and 10KST1 sets (AID 438;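 active = inhibition above 20% together with a positive visual image hit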;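 note: compound added about 3h40 before a 20 min TNFalpha stimulation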;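 for inhibition: signal is the nuclear over cytoplasmic p65 intensity ratio per well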). Particulars: HUVEC TNFa-induced p65 nuclear translocation; cell count: measured here: nuclei count (cytotoxicity indicator), at 2.08 µM; inhibition: at 2 µM, stronger effect = higher value, 0% TNFa-plus-vehicle, 100% no-TNFa wells.
The nature of experiment [2]: reduction of polyQ htt aggregates in cells – imaging, exon1htt(103Q)mCFP cells, high-content imaging, primary screen (AID 483;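 active = visual image review flags a hit and inhibition of aggregation exceeds 20%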;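 note: compound exposure lasted 3 days before fixation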;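 for nuclei count: percent of the per-plate median nuclei count of sample wells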). As to conditions: exon1htt(103Q)mCFP cell line, aggregate imaging, at 2 µM; inhibition of aggregation: stronger effect = higher value; nuclei count: measured here: cell count, toxicity.
Experiment [3] is described as follows: endothelial E-selectin expression blockers – imaging, HUVEC, immunofluorescence, MLSMR starter and 10KST1 sets, primary screen (AID 487;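 active = visually confirmed hit in the image check and inhibition above 20%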;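 for inhibition: signal is fraction of cell area covered by stained E-selectin grains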;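 for nuclei count: 100% = median nuclei count of all wells on the same plate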). As to conditions: HUVEC TNFalpha-induced E-selectin immunofluorescence imaging, at 2 µM; inhibition: stronger effect = higher value; nuclei count: measured here: cell number, toxicity.
Experiment [4] concerns the target Voltage-gated potassium channel subunit beta-2 (Rattus norvegicus) (UniProt P62483). As to the kind of experiment: inhibitors of rat Kvbeta2 reductase activity – biochemical, NADPH fluorescence, primary screen (AID 622;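 active = fluorescence slope higher than the sample average by over 3 SD, cut at about -0.22 in these data, passing the limit was not always enough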;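 note: slope of raw intensity against log time taken from 70 to 1610 s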). As to conditions: recombinant KvBeta, 4-cyanobenzaldehyde reduction, at 10 µM, stronger effect = higher value.
The target is the same in experiment [5]. The experiment in a line: enhancers of rat Kvbeta2 NADPH turnover – biochemical, NADPH fluorescence, primary screen (AID 623;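 active = NADPH fluorescence slope more negative than the mean of all samples by about 3 SD, 99.7% confidence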;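 note: fluorescence intensity change per second fitted from 20 to 320 s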). Particulars: Recombinant KvBeta, NADPH fluorescence decrease slope, 10 min; at 10 µM; stronger effect = lower value.
Experiment [6] concerns the target Alpha-2C adrenergic receptor (Homo sapiens) (UniProt P18825). As to the kind of experiment: compounds altering alpha2C-coupled GIRK flux – cell-based, HEK293 alpha2C/GIRK1/2, thallium flux, primary screen (AID 624;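 active = fluorescence slope after compound addition differing from the mean of all screened samples at 99.7% confidence, in either direction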;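 note: slope of fluorescence ratio to pre-addition baseline per second over 15 to 24 s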). As to conditions: thallium flux BTC fluorescence, at 10 µM, actives lie on both sides.
Experiment [7] can be described thus: blockers of RIG-like receptor reporter activation – cell-based, Sendai virus stimulus, luciferase, 10K MLSCN set, TLR/RLR signaling modifier project, primary screen (AID 602276;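 active = inhibition at or above 50% at 10 µM; inactive = inhibition below 50%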;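 note: firefly luciferase from ISG56 promoter only with Renilla not read in this screen; 0% = Sendai virus plus DMSO and 100% = medium plus DMSO without virus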). Particulars: HEK293 RL24 IRF3 luciferase reporter, at 10 µM, stronger effect = higher value.
A short description of experiment [8]: TLR3 IRF3 reporter activation blockers – cell-based, poly I:C stimulus, luciferase, 10K MLSCN set, primary screen (AID 602277). As to conditions: HEK293-TLR3 RL24 IRF3 luciferase reporter, at 10 µM, stronger effect = higher value. For orientation: A reporter such as luciferase makes a cellular process visible.

SMILES strings stand for the structures. Calls of active or inactive are those of the source.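 Rule for the calls, unless noted: active = inhibition of the reporter signal at or above 50%; inactive = inhibition below 50%.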

The term inhibition denotes the relative decrease from the control value, in per cent.

Voltage-gated potassium channel subunit beta-2 (Rattus norvegicus), sequence (P62483 whole entry, looked up): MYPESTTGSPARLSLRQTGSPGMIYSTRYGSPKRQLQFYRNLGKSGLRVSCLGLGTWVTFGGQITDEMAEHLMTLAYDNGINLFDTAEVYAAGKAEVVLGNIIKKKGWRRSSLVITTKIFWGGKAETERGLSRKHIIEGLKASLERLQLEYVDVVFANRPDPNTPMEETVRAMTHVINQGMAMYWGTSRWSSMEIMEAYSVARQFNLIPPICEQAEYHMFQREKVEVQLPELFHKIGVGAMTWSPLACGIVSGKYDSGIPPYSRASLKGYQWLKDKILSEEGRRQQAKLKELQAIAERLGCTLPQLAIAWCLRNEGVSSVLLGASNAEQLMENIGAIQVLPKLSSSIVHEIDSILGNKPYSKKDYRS
Alpha-2C adrenergic receptor (Homo sapiens), sequence (P18825 whole entry, looked up): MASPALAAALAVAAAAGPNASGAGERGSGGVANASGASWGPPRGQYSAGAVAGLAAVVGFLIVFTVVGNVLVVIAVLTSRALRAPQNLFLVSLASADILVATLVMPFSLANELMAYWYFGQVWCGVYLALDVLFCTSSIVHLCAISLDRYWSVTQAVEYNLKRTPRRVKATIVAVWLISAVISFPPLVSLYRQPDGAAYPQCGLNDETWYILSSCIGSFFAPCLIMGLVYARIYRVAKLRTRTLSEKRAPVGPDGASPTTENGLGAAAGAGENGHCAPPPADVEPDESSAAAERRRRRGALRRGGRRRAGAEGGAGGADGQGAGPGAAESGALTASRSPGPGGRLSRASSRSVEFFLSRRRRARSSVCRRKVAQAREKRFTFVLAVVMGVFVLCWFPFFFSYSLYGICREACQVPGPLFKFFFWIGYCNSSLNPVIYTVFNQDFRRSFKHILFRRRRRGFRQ

Turning to `O=C1c2ccccc2C(Nc2ccc3c(c2)OCCO3)N1Cc1ccco1` (centres undefined), the cell count in experiment [1] stood at 548. Moreover, the inhibition in experiment [1] is -2% (inactive); in experiment [3] it was -106% (inactive); in experiment [7], 12.3% (inactive); in experiment [8], 7.32% (inactive). In experiment [2], the inhibition of aggregation was 17.5% (inactive). For the same compound, the nuclei count in experiment [2] stood at 102%; in experiment [3], 132%. Moreover, in experiment [4], the fluorescence slope is -0.589 (inactive). For the same compound, the NADPH fluorescence slope in experiment [5] was -2.3e-05 (inactive). For the same compound, in experiment [6], the slope is 0.00424 (inactive).
For the compound `COCCNC(=O)c1ccc(CS(=O)(=O)c2c(Cl)cccc2Cl)o1`, the cell count in experiment [1] was found to be 462. The inhibition in experiment [1] is -6.8% (inactive); in experiment [3] it was -46.3% (inactive); in experiment [7], -1.52% (inactive); in experiment [8] it was 24.5% (inactive). The inhibition of aggregation in experiment [2] was 22.9% (inactive). For the same compound, the figures for the nuclei count in experiment [2] and in experiment [3] were 103% and 112%, respectively. The fluorescence slope in experiment [4] was -0.428 (inactive). For the same compound, the NADPH fluorescence slope in experiment [5] was 2.4e-05 (inactive). Further, the slope in experiment [6] is 0.00478 (inactive).
For the compound `CC(NC(=O)c1ccco1)c1ccc2c(c1)OCCO2` (centres undefined), the cell count in experiment [1] is 418. Besides, the inhibition in experiment [1] is 9.3% (inactive); in experiment [3], -95% (inactive); in experiment [7] it was 9.46% (inactive); in experiment [8], 15.1% (inactive). Also, the inhibition of aggregation in experiment [2] was 10% (inactive). In addition, the nuclei count in experiment [2] came out at 89.2%; in experiment [3], 105%. For the same compound, the fluorescence slope in experiment [4] is -0.431 (inactive). Besides, in experiment [5], the NADPH fluorescence slope was -2.6e-05 (inactive). The slope in experiment [6] is 0.00638 (inactive).
Take `CCCOC(=O)/C(C(N)=NCc1ccccc1)=C(\O)OCCC`: in experiment [1], the cell count stood at 488. Further, the inhibition was 4.4% (inactive) in experiment [1], -8.5% (inactive) in experiment [3], -11.7% (inactive) in experiment [7] and -11.9% (inactive) in experiment [8]. Further, the inhibition of aggregation in experiment [2] was -27.7% (inactive). Also, the nuclei count came to 110% in experiment [2] and 127% in experiment [3]. Besides, in experiment [4], the fluorescence slope was -0.406 (inactive). The NADPH fluorescence slope in experiment [5] is 0.00015 (inactive). For the same compound, the slope in experiment [6] was 0.00562 (inactive).
For `COc1ccc(C(=O)NCc2nc3ccccc3[nH]2)cc1OC`, the cell count in experiment [1] was 679. The inhibition in experiment [1] is -0.5% (inactive); in experiment [3] it was -7.5% (inactive); in experiment [7] it was -1.85% (inactive); in experiment [8], 25% (inactive). In addition, in experiment [2], the inhibition of aggregation is 6.6% (inactive). The nuclei count worked out at 82.2% in experiment [2] and 112% in experiment [3]. Also, the fluorescence slope in experiment [4] is -0.582 (inactive). In experiment [5], the NADPH fluorescence slope is 3.9e-06 (inactive). Besides, the slope in experiment [6] is 0.0061 (inactive).
As for `Cc1cc(C(=O)Nc2ccc(S(=O)(=O)Nc3onc(C)c3C)cc2)cs1`, in experiment [1], the cell count came to 608. In addition, the inhibition is -3% (inactive) in experiment [1], -17.7% (inactive) in experiment [3], 5.43% (inactive) in experiment [7] and 8.03% (inactive) in experiment [8]. For the same compound, in experiment [2], the inhibition of aggregation is 15.4% (inactive). Besides, the nuclei count in experiment [2] worked out at 94.1%; in experiment [3], 105%. In experiment [4], the fluorescence slope is -0.361 (inactive). Further, the NADPH fluorescence slope in experiment [5] was -5e-05 (inactive). The slope in experiment [6] was 0.00493 (inactive).
With `O=C(CN1CCN(C2CCCCC2)CC1)Nc1ccccc1-c1ccccc1`, in experiment [1], the cell count came out at 273. For the same compound, the inhibition in experiment [1] is 18.4% (inactive); in experiment [3], -7.3% (inactive); in experiment [7] it was 2.95% (inactive); in experiment [8], 24.7% (inactive). In addition, in experiment [2], the inhibition of aggregation is 16.3% (inactive). The nuclei count in experiment [2] amounted to 110%; in experiment [3] it was 105%. Moreover, in experiment [4], the fluorescence slope was -0.609 (inactive). For the same compound, the NADPH fluorescence slope in experiment [5] was -3.4e-05 (inactive). Moreover, the slope in experiment [6] was 0.00596 (inactive).
In the case of `O=C(NCc1ccco1)c1cccc(-c2nnc(-c3ccccc3)o2)c1`, the cell count in experiment [1] turned out to be 320. The inhibition was -6% (inactive) in experiment [1], -78.1% (inactive) in experiment [3], 18.5% (inactive) in experiment [7] and -23.1% (inactive) in experiment [8]. Moreover, the inhibition of aggregation in experiment [2] was 5.1% (inactive). The nuclei count in experiment [2] was 122%; in experiment [3] it was 124%. Besides, the fluorescence slope in experiment [4] was -0.422 (inactive). Besides, in experiment [5], the NADPH fluorescence slope is -6.2e-05 (inactive). Also, the slope in experiment [6] was 0.00529 (inactive).
As to `CN1C(=O)C(O)(CC(=O)c2ccccc2O)c2cc(Br)ccc21` (centres undefined), the cell count in experiment [1] amounted to 608. The inhibition in experiment [1] was 3.4% (inactive); in experiment [3], -59.3% (inactive); in experiment [7] it was 7.07% (inactive); in experiment [8], 55.8% (active). Further, the inhibition of aggregation in experiment [2] was -2.8% (inactive). Moreover, the nuclei count in experiment [2] worked out at 63.4%; in experiment [3], 124%. Moreover, the fluorescence slope in experiment [4] is -0.439 (inactive). Further, in experiment [5], the NADPH fluorescence slope is -6e-05 (inactive). Besides, the slope in experiment [6] was 0.00404 (inactive).
As for `COc1ccc2[nH]c(=O)c(CN(CCO)S(=O)(=O)c3ccc4c(c3)OCCO4)cc2c1`, the cell count in experiment [1] was 539. In addition, the inhibition was -7.5% (inactive) in experiment [1], 24.9% (inactive) in experiment [3], 9.42% (inactive) in experiment [7] and 11.8% (inactive) in experiment [8]. The inhibition of aggregation in experiment [2] was 7.9% (inactive). Moreover, the nuclei count was 105% in experiment [2] and 98.9% in experiment [3]. Besides, the fluorescence slope in experiment [4] was -0.555 (inactive). The NADPH fluorescence slope in experiment [5] is -5.3e-05 (inactive). For the same compound, the slope in experiment [6] is 0.00253 (inactive).
For the compound `CCN(CC)C(=O)Cn1ncc2c1-c1ccccc1OC2`, in experiment [1], the cell count is 597. Also, the inhibition was 0.5% (inactive) in experiment [1], -54.6% (inactive) in experiment [3], 7.79% (inactive) in experiment [7] and 16.3% (inactive) in experiment [8]. For the same compound, the inhibition of aggregation in experiment [2] is -64.7% (inactive). The nuclei count amounted to 102% in experiment [2] and 123% in experiment [3]. Further, the fluorescence slope in experiment [4] was -0.588 (inactive). In experiment [5], the NADPH fluorescence slope was -4.7e-05 (inactive). Also, the slope in experiment [6] was 0.00665 (inactive).
Take `COc1cccc(OCCSc2nnc3sc4ccccc4n23)c1`: in experiment [1], the cell count was determined as 548. In addition, the inhibition in experiment [1] is -6.3% (inactive); in experiment [3], -24.1% (inactive); in experiment [7] it was -10.1% (inactive); in experiment [8], -31.6% (inactive). Further, the inhibition of aggregation in experiment [2] was 0.2% (inactive). The nuclei count worked out at 89% in experiment [2] and 127% in experiment [3]. Moreover, the fluorescence slope in experiment [4] was -0.463 (inactive). For the same compound, in experiment [5], the NADPH fluorescence slope is -0.000108 (inactive). Also, in experiment [6], the slope was 0.00727 (inactive).
For `CCN(CC)S(=O)(=O)c1ccc(Cl)c(C(=O)OC)c1`, the cell count in experiment [1] was 456. Moreover, the inhibition in experiment [1] is -5% (inactive); in experiment [3] it was 8.3% (inactive); in experiment [7], 20.5% (inactive); in experiment [8] it was 21.4% (inactive). For the same compound, the inhibition of aggregation in experiment [2] is 0.1% (inactive). The nuclei count in experiment [2] worked out at 87.5%; in experiment [3], 123%. Besides, the fluorescence slope in experiment [4] is -0.493 (inactive). Also, the NADPH fluorescence slope in experiment [5] is -2.2e-05 (inactive). For the same compound, the slope in experiment [6] is 0.00748 (inactive).
In the case of `CNC(=O)NCCN1CCCC1=O`, in experiment [1], the cell count stood at 505. Also, the inhibition in experiment [1] was 4.5% (inactive); in experiment [3], -83.1% (inactive); in experiment [7], 9.55% (inactive); in experiment [8], 11.8% (inactive). Besides, the inhibition of aggregation in experiment [2] was -26.4% (inactive). Also, the nuclei count worked out at 111% in experiment [2] and 123% in experiment [3]. Further, in experiment [4], the fluorescence slope is -0.335 (inactive). Also, in experiment [5], the NADPH fluorescence slope was -3.4e-05 (inactive). Also, in experiment [6], the slope was 0.00479 (inactive).
